Data: PMC13494018

B1: design_613_5efed0bc-64ba-423b-b3f9-a246574e49bb_1398_dldesign_0_cycle1_af2pred (protein)
chain: MEEVKEEMEKLLEKVKKAVAEDVGKGGEVLVEFVKKGAELAANSTPEAAAYARKKMKEAINIVLEATLAA
B2: design_612_bdadb936-3f14-48ad-830f-718e38d81c30_1983_dldesign_0_cycle1_af2pred (protein)
chain: EEKVREEAKEAIEKAKEAVEKLKEAAKADPRLAVAAKAATAALEKAKELLEENPESALKLAKTTLDLAEATLAAAA
B3: design_613_5efed0bc-64ba-423b-b3f9-a246574e49bb_896_dldesign_0_cycle1_af2pred (protein)
chain: AQAEAARQAAVDALAKSGEAAVKAMKEDPERASKRASGAIANLRLLGDEETAEKVAKKLLEEAKKLGEEAYEIAKKEVEKAKENVEA
B4: design_613_5efed0bc-64ba-423b-b3f9-a246574e49bb_260_dldesign_0_cycle1_af2pred (protein)
chain: AAAVGEGSKLVIEGIKALAEAAQRVAFDPEIQAKLMAQAAKATRALVQGAADPATALELAKKALEEAKKAVKEAEKVLA
B5: design_613_5efed0bc-64ba-423b-b3f9-a246574e49bb_898_dldesign_0_cycle1_af2pred (protein)
chain: GEEEERLRREGERIVEEARRLAEEAVAAIKAAAPDVAKATAILIDYLKRIDELVKRAAPYPEAAAEVAELGNRASAQGIRYIMAAA
B6: design_612_bdadb936-3f14-48ad-830f-718e38d81c30_2254_dldesign_0_cycle1_af2pred (protein)
chain: GAAEAEEAARREEAKKLAEEYLKKVEEAAKESTGKAVEVMVKGVKELLEIGDKETANALAQEATRIISAAVRA
B7: design_613_5efed0bc-64ba-423b-b3f9-a246574e49bb_1343_dldesign_0_cycle1_af2pred (protein)
chain: LAEAAERTARAIERNALEAIKTLSPEEAKRAAELAVTMLEGLAIAAPEAAPVARGLAERVRAAEREYTSKKLAE
B8: design_613_5efed0bc-64ba-423b-b3f9-a246574e49bb_1441_dldesign_0_cycle1_af2pred (protein)
chain: SEAERLAEEARRVILSGTAEEGAAAAVAAARKALEAGNLEGANLVLYESALAFGEAQRRGTPEDRAILNRGLAEVSRITLELARAA
B9: design_613_5efed0bc-64ba-423b-b3f9-a246574e49bb_341_dldesign_0_cycle1_af2pred (protein)
chain: SEMIEKIKELGEEAKKIGKEGLAGTPEEMLKAAEKLRELMKEISRLAAEAMKESPEVEEIALAGGEALSIAAEEIAKLQAAAAAA
B10: design_613_5efed0bc-64ba-423b-b3f9-a246574e49bb_1210_dldesign_0_cycle1_af2pred (protein)
chain: AEKIEKLTKALELLLEALKHKDDIELARELAKKAAELLKEAGAEEAAKYAEAAAKATDKEEMTELLNKAAGKAAKAIIDAQKAAA
B11: design_612_bdadb936-3f14-48ad-830f-718e38d81c30_1747_dldesign_0_cycle1_af2pred (protein)
chain: SAADVAAATQKALKKQAEKLLELAKEAAAKDKEEAKKYAKAAKKLAELMVLAGEQAGTGAEAKKEAEKIKKEVEKVVKEA
B12: design_612_bdadb936-3f14-48ad-830f-718e38d81c30_1931_dldesign_0_cycle1_af2pred (protein)
chain: SMEELEKKREEAEKGLEEIKELAKKAAEGAKDPATAAATMAEALEKLEEYKETIELAKEVGEELAEKVRAAVNELLANVARAGAVAAA
B13: design_612_bdadb936-3f14-48ad-830f-718e38d81c30_1832_dldesign_0_cycle1_af2pred (protein)
chain: MEKAKELVKKIKELARKIKELAERLKADPSTAEQDLKEVNEALSEALELQKKVAEIGSPEDAEEANKELGKAQRAALEAHRAAAELA
B14: design_612_bdadb936-3f14-48ad-830f-718e38d81c30_1961_dldesign_0_cycle1_af2pred (protein)
chain: MERLEKIEKRIEEIEKVVEEAEKKVKEGTITGEDALRLNKALAEARRIAEEAAKLDPELAKRAQAVAERASRVLVEGNKLLVA
B15: design_613_5efed0bc-64ba-423b-b3f9-a246574e49bb_418_dldesign_0_cycle1_af2pred (protein)
chain: AGAEAAAHLNAAFASLSKGLISTDPAEAQKYFDEAKAHLDKARALAAKDPAVAAEVQAAVDKITDLLEGGKAAR
B16: design_613_5efed0bc-64ba-423b-b3f9-a246574e49bb_150_dldesign_0_cycle1_af2pred (protein)
chain: GEKEKAVKEAKEAAEETEKVAKEAIKAAKAAGNEAAAKMAEALAKNAKKALEEAKKGTLEEAKKNLKYIESNLKNAKLILEGQ
B17: design_612_bdadb936-3f14-48ad-830f-718e38d81c30_1410_dldesign_0_cycle1_af2pred (protein)
chain: MEEIRALAEEALATAEAELATMRAAQEAGDVGTAVDALRVLFRTANEAIRRLRELGGPEEYIERLEAARREAQAILAATARRAIAQA
B18: design_613_5efed0bc-64ba-423b-b3f9-a246574e49bb_35_dldesign_0_cycle1_af2pred (protein)
chain: DQARADALIAAVDAAVAAAEAALAEDPELGLAKGAEASALIVEALKASAELSPAERARLAAALNAATARLLKVQAAAREQLA
B19: design_613_5efed0bc-64ba-423b-b3f9-a246574e49bb_1285_dldesign_0_cycle1_af2pred (protein)
chain: GLKEELLKEVRKVKKEAEKNAKDLEKLNEYLAKALDIAKKAQEAGDKETIAEATKVANLAAKLALEVAKA

molecular target: CD276, Q5ZPR3
Sequence (Q5ZPR3 whole entry): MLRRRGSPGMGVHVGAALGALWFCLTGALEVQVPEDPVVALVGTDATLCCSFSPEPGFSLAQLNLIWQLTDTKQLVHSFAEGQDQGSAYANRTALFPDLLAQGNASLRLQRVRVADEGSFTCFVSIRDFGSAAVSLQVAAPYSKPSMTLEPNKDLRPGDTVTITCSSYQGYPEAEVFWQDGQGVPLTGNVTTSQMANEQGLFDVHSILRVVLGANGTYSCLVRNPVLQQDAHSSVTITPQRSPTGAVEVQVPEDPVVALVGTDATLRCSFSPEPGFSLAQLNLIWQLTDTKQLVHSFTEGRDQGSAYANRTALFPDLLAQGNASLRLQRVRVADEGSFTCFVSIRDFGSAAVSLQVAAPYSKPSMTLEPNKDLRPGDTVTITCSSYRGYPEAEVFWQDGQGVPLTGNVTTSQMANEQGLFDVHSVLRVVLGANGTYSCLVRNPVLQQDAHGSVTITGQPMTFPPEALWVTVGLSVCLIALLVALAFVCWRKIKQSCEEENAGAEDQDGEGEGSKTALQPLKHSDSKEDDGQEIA

Binder	binding in a display sort
B1	not found (inactive)
B2	not found (inactive)
B3	not found (inactive)
B4	not found (inactive)
B5	not found (inactive)
B6	not found (inactive)
B7	not found (inactive)
B8	not found (inactive)
B9	not found (inactive)
B10	not found (inactive)
B11	not found (inactive)
B12	not found (inactive)
B13	not found (inactive)
B14	not found (inactive)
B15	not found (inactive)
B16	not found (inactive)
B17	binds (active)
B18	not found (inactive)
B19	not found (inactive)
